Screening data as filed in PubChem BioAssay.
Most compounds without a hit are left out; they make up all but 12% or so of the library.
Sfp inh: Sfp phosphopantetheinyl transferase inhibition. Biochemical Sfp PPTase activity, qHTS. AID 1490. Potency, µM, for the others: largest response in the series, negative = inhibition, most hits filed as inhibitors. Q9F4F7. actives 3.5% (n = 310,000);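 note: the enzyme is Sfp with the accession as filed and its product quenches rhodamine fluorescence; 0% = enzyme reaction without inhibitor and -100% = no enzyme wells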
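After 15 min at room temperature with compound, 15 nM Sfp received 5 uM rhodamine-CoA plus 12.5 uM BHQ-2-ybbR (50 mM Hepes pH 7.6, 10 mM MgCl2). Rate came from the fluorescence difference over 30 min, ex 525/em 598 nm.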
G9a inh: blocks human histone lysine methyltransferase G9a | Q96KQ7 | G9a H3K9 monomethylation, AlphaScreen, 2 h | Potency, µM (highest dose often 102 µM), inactives show at the top dose activity, negative = inhibition, hits mostly inhibitors | actives 8.8% (n = 350,000) | AID 504332; note: % is set by controls: 0 for no effect and ±100 for the full control effect; nearly all actives have a fitted effect of over 75% in size
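Enzyme 20 nM + cpd, 15 min RT; add b-H3K9 pep 500 nM / SAM 20 uM; 2 h RT; anti-H3K9me1 Ab 0.5 ug/mL + SA donor / anti-rabbit acceptor beads 20 ug/mL each, 10 min; AlphaScreen read.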
JMJD2A Tudor: blocks the human JMJD2A Tudor domain | O75164 | AlphaScreen JMJD2A-Tudor / H3K4me3 peptide binding | Potency, µM (series often up to 114 µM), for the others: at the highest dose activity change, negative = inhibition, usual class: inhibitors | actives 4.4% (n = 390,000) | AID 504339; note: % is set by controls: 0 for no effect and ±100 for the full control effect; nearly all actives have a fitted effect of over 50% in size
HP1b binding inh: blocks HP1-beta chromodomain binding to methylated histone tails | AlphaScreen HP1-beta / biotin-H3K9me3 peptide binding | Potency, µM (highest dose often 114 µM), for the others: at the top dose activity change, negative = inhibition, usual class: inhibitors | actives 0.56% (n = 390,000) | AID 540317; note: nearly all actives have a fitted effect of over 70% in size
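HP1-beta protein (50 nM final) preincubated 30 min at room temperature with biotinylated H3(1-18)K9me3 peptide (50 nM) in PBS pH 7.4, 0.01% Tween-20, then compound added for 30 min. AlphaScreen streptavidin donor/nickel chelate acceptor beads (10 ug/mL final), 30 min dark, luminescence read.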
BAZ2B block: inhibitors of human BAZ2B bromodomain; Q9UIF8; AlphaScreen BAZ2B-H3K14Ac peptide displacement; AID 504333; Potency, µM (titrated, usually from 114 µM), inactives show at the highest dose activity change, negative = inhibition, actives largely listed as inhibitors; actives 4.4% (n = 360,000); note: % is set by controls: 0 for no effect and ±100 for the full control effect; nearly all actives have a fitted effect of over 60% in size
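Compounds, titrated to a top concentration of 110 uM, were incubated 30 min at room temperature with preformed BAZ2B/acetyl-K14 H3 peptide complex (50 nM each). Proximity signal was measured by AlphaScreen after 20 min with beads.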
Starred values were filed as active, the others as inactive; ? = inconclusive; nt = no result given; [ ] = remark or other dose. Calls come from the whole dose curve; as a rule, active = well fitted curve in the direction sought with a large enough effect; inconclusive = small, poorly fitted or top-dose-only effect, or another doubt; inactive = no such curve, though single readings can be large; an effect the other way counts as inactive or inconclusive. Potency is the fitted concentration of half-maximal effect.

SMILES | Sfp inh | G9a inh | JMJD2A Tudor | HP1b binding inh | BAZ2B block
CC(=O)/C(=N/Nc1ccc(C)cc1)Sc1nnc(CCc2ccccc2)n1-c1ccccc1 | -1% | ? | ? | 11% | 2%
O=C(CN1CCN(S(=O)(=O)c2ccc(F)cc2)CC1)Nc1ccccc1C(=O)NC1CC1 | nt | 3% | 0% | 20% | 9%
CCCC(=O)Nc1ccccc1-c1nnn(CC(=O)Nc2ccc(OC)cc2)n1 | 2% | 2%[59 µM] | -8% | 17% | -1%
CC1CCN(CCCCOc2ccc(Br)cc2)CC1 | -18% | ? | 5µM* | -46% | -36%
c1ccc2c(c1)OCC(c1nnc3n1-c1ccccc1SC3)O2 (stereo not drawn) | 7% | 2% | -17% | 33% | 0%
O=C(NCC(c1ccc(F)cc1)N1CCOCC1)c1cccnc1Sc1ccccc1 (stereo not drawn) | nt | 1% | 5% | 19% | 13%
CCCC(C)c1nnc(NC(=O)CCS(=O)(=O)Cc2ccccc2)s1 (stereo not drawn) | 50µM* | 25µM* | -26% | -19% | -4%
Cc1ccc2oc(=O)n(Cc3ccccc3OC(C)C)c2c1 | -15% | 57%[59 µM] | 54% | 134% | 71%
N#C/C(=C\c1ccc(N2CCOCC2)o1)C(=O)NCC1CCCO1 (stereo not drawn) | -1% | nt | -12% | 23% | -16%
Cc1[nH]c2ccc(C(=O)N3CCN(c4cccc(Cl)c4)CC3)cc2c1C | -1% | 40µM* | ? | -5% | ?
CN(CC(=O)Nc1ccc(N2CCOCC2)cc1)C(=O)CC(c1ccccc1)c1ccccc1 | 15% | ? | -26% | 3% | ?
O=C(O)c1cccc(NC(=S)NC(=O)c2ccncc2)c1 | ? | 45µM* | ? | -19% | nt
COc1ccc(/C=C2\Sc3ccc(C(=O)N4CCOCC4)cc3N(C)C2=O)cc1 | 4% | -23% | 56µM* | -5% | -32%
O=C(N/N=C/c1ccc(Cl)c([N+](=O)[O-])c1)c1ccc2nc[nH]c2c1 | -5% | 15%[59 µM] | -30% | 16% | -7%
Cc1ccsc1/C=N/n1c(-c2cc(-c3ccccc3)n[nH]2)n[nH]c1=S | 71µM* | 2.5µM* | ? | -3% | -12%
COC(=O)C1OC(=O)C2O[C@@]23[C@]2(C)C(OC(C)=O)CC4C(C)(C)C(=O)CC[C@]4(C)C2CC[C@@]13C (stereo partly drawn) | 10% | -41%[2.33 µM] | nt | nt | nt
N#CC(c1ccc(Cl)cc1)c1ccc2c(C(F)(F)F)cc(C(F)(F)F)nc2n1 (stereo not drawn) | 11% | 11µM* | 50µM* | 8.9µM* | 32µM*
C/C(=N\Nc1cccc(C(=O)O)c1)c1cc2ccccc2o1 | 0% | 50µM* | ? | -10% | ?
CCn1nc(NS(=O)(=O)c2ccccc2[N+](=O)[O-])c2cc3cccc(C)c3nc21 | 3% | ? | ? | 0% | ?
O=c1c2ccccc2nc(COc2ccccc2)n1/N=C/c1ccc(O)c(O)c1 | -1% | 3.2µM* | ? | -17% | 45µM*
O=[N+]([O-])c1cc(-n2cnnn2)ccc1N1CCC(Cc2ccccc2)CC1 | -12% | 4%[0.501 µM] | 10µM* | -42% | 28µM*
COc1cnc(-c2ccccn2)nc1Oc1ccccc1Cl | 8% | 8%[59 µM] | 12% | 34% | 50µM*
Cc1ccc(C2=Nc3ccccc3NC(C)(c3ccc(C)o3)C2)o1 (stereo not drawn) | -23% | ? | ? | -20% | ?
Nc1n[nH]c(C2CC2)c1N=Nc1ccc(Cl)c(Cl)c1 | -8% | 36%[59 µM] | ? | ? | 15%
CN(C(=O)Nc1ccc(Cl)c(Cl)c1)c1ccccc1C(=O)O | -25% | 56µM* | 5% | 7% | -12%
SMILES | Sfp inh | G9a inh | JMJD2A Tudor | HP1b binding inh | BAZ2B block
CC(C)(C)NC(=O)Cn1c(SCC(=O)NCc2cccs2)nc2ccccc21 | 11% | 5% | -17% | 6% | 24%
O=[N+]([O-])c1cc2c(cc1CN1CCN(CCOCCO)CC1)OCO2 | 79µM* | 79µM* | ? | 29% | ?
COc1ccc(NC(=O)c2c(NCc3cccs3)sc3c2CCCCC3)c(OC)c1 | nt | 8.9µM* | 45µM* | ? | ?
O=C(CS(=O)(=O)Cc1ccccc1)Nc1nnc(C2CCCCC2)s1 | -7% | 56µM* | -17% | 16% | -6%
Cc1ccc(C)c(NC(=O)C2CC(O)CN2C(=O)OC(C)(C)C)c1 (stereo not drawn) | 18% | 32%[59 µM] | 0% | 39% | -26%
COc1ccc(-c2cn3cccnc3n2)cc1F | 13% | 5%[59 µM] | 7% | 31% | 14%
COc1ccc(S(=O)(=O)Nc2cccc(-c3ccc(N4CCCC4)nn3)c2)c(OC)c1 | nt | 7.9µM* | -30% | -35%[57 µM] | -10%
CCCN1C2=NCCN2c2cc(C)c(C)cc21 | -3% | -45%[59 µM] | -11% | 22% | 11%
c1ccc(N2CCN(Cc3ccnc4ccccc34)CC2)cc1 | -9% | 4.5µM* | 56µM* | 25% | ?
Cc1[nH][nH]c(=O)c1C(c1ccc(-c2ccc(Cl)c(Cl)c2)o1)c1c(C)[nH][nH]c1=O | 56µM* | 11µM* | ? | -35% | ?
Cc1cc(C(=O)CSc2nnc(CCC(N)=O)n2C)c(C)n1C1CC1 | nt | 50µM* | -19% | 9% | -7%
CC(=O)N1CCN(S(=O)(=O)c2cccc(C(=O)Nc3ccc(OC(F)F)cc3)c2)CC1 | -4% | 34% | -7% | 22% | -2%
COc1ccc(-c2nnc(SCC#N)o2)cc1 | 13% | -43% | -9% | 21% | -2%
Cc1nnc(SCc2ccccc2Cl)c2cc3occc3n12 | nt | 13µM* | ? | -14% | 28µM*
COc1ccc(OCCC(=O)Nc2cc3c(cc2C(=O)O)OCCCO3)cc1 | nt | -32% | -14% | 8% | -1%
O=C(Nc1ccccc1N1CCOCC1)c1cc2c(s1)CCCCC2 | -12% | 9% | -2% | 11% | 7%
CC1=NN(C(N)=S)C(=O)C1N=Nc1ccccc1Cl (stereo not drawn) | -5% | -9%[0.501 µM] | -13% | 27% | -27%
Cc1ccc(/C=N/N2CCN(Cc3ccccc3)CC2)s1 | -3% | 40%[0.501 µM] | 50µM* | ? | 7.1µM*
CCOc1ccc2oc(C(=O)N(C)CCc3ccc(OC)c(OC)c3)c(C)c2c1 | nt | 5%[12.7 µM] | -20% | 25% | -28%
Oc1ccc(C(=S)N2CCCCC2)cc1 | 50µM* | 45µM* | -15% | -21% | 0%
COc1cc(C(C(=O)NC2CCCCC2)N(C(=O)c2cnccn2)c2ccccc2)cc(OC)c1OC (stereo not drawn) | 1% | 7% | -6% | 26% | -5%
CC1CCCCN1CCCNC(=O)c1ccc(Br)cc1 (stereo not drawn) | 8% | -2% | -25% | 9% | -9%
Cc1ccc(NC(=O)C(=O)c2cn(CC(=O)N3CCCCC3)c3ccccc23)cc1 | -3% | 23%[59 µM] | -22% | 14% | -10%
C/C=C\C=C/C(=O)Nc1cccc(C2=NOC3(C2)C[C@@H](C(N)=O)N(C(=O)c2ccc(Cl)cc2)C3)c1 (stereo partly drawn) | 7.1µM* | ? | -32% | 11% | ?
